Assay results reported in PubChem BioAssay (NCI).
This is part of a sample that, as a whole, favours compounds with a hit. Of some 83,000 tested, about 20% had one in any assay.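 A percent growth of 40 corresponds to 60% growth inhibition; 0 means no net growth; -100 means all cells died. Active threshold: below 10.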 Activity calls are given as the source filed them.

How the values were obtained:
Test in all cases: NCI-60 one-dose screen, 48 h (100 = growth as untreated, 0 = no growth, -100 = all killed)
Settings in all cases: 10 µM unless noted
RPMI-8226 leukemia = test system: RPMI-8226 leukemia
OVCAR-8 ovarian = test system: OVCAR-8 ovarian
OVCAR-5 ovarian = test system: OVCAR-5 ovarian
OVCAR-4 ovarian = test system: OVCAR-4 ovarian
SK-OV-3 ovarian = test system: SK-OV-3 ovarian
IGROV1 ovarian = test system: IGROV1 ovarian
OVCAR-3 ovarian = test system: OVCAR-3 ovarian
HS 578T breast = test system: HS 578T breast
NCI/ADR-RES ovarian = test system: NCI/ADR-RES ovarian
T-47D breast = test system: T-47D breast
BT-549 breast = test system: BT-549 breast
MDA-MB-435 melanoma = test system: MDA-MB-435 melanoma
SW-620 colon = test system: SW-620 colon
MCF7 breast = test system: MCF7 breast
HCT-116 colon = test system: HCT-116 colon
HCC-2998 colon = test system: HCC-2998 colon
KM12 colon = test system: KM12 colon
SR leukemia = test system: SR leukemia

Measured: growth

CCN1C(=O)N(CC)C2Nn3c(s/c(=C\c4ccc(Cl)cc4Cl)c3=O)=NC21 (configuration not stated)
inactive: RPMI-8226 leukemia 47.2% | OVCAR-8 ovarian 36.1% | OVCAR-5 ovarian 54.5% | OVCAR-4 ovarian 56.7% | SK-OV-3 ovarian 70.2% | IGROV1 ovarian 40.6% | OVCAR-3 ovarian 17.4% | HS 578T breast 55.4% | NCI/ADR-RES ovarian 14.7% | T-47D breast 76.9% | BT-549 breast 38.6% | SW-620 colon 30.4% | MCF7 breast 28.9% | HCT-116 colon 15.2% | HCC-2998 colon 73.9% | KM12 colon 13.1%
active: MDA-MB-435 melanoma -40.7%

Cc1ccc(-c2cc(-c3cccnc3)[nH]c(=O)c2C#N)cc1
inactive: RPMI-8226 leukemia 101% | OVCAR-8 ovarian 103% | OVCAR-5 ovarian 107% | OVCAR-4 ovarian 103% | SK-OV-3 ovarian 114% | IGROV1 ovarian 106% | OVCAR-3 ovarian 106% | HS 578T breast 102% | NCI/ADR-RES ovarian 105% | T-47D breast 95.6% | BT-549 breast 111% | MDA-MB-435 melanoma 103% | SW-620 colon 102% | MCF7 breast 94.7% | HCT-116 colon 115% | HCC-2998 colon 102% | KM12 colon 101%

COc1ccc(-c2nc3c(N)c(CO)c(C)nc3o2)cc1
inactive: SR leukemia 100% | OVCAR-8 ovarian 110% | OVCAR-5 ovarian 85.1% | OVCAR-4 ovarian 104% | SK-OV-3 ovarian 106% | IGROV1 ovarian 86.9% | OVCAR-3 ovarian 103% | HS 578T breast 105% | NCI/ADR-RES ovarian 89.7% | T-47D breast 90.9% | MDA-MB-435 melanoma 103% | SW-620 colon 118% | MCF7 breast 86.1% | HCT-116 colon 103% | HCC-2998 colon 87% | KM12 colon 96.5%

Cn1cc(-c2csc(-c3ccccc3)n2)c2cccnc21
inactive: HS 578T breast 20.8% [100 µM]
active: SR leukemia 0.511% [100 µM] | OVCAR-8 ovarian 2.29% [100 µM] | OVCAR-5 ovarian -44.2% [100 µM] | OVCAR-4 ovarian -19.4% [100 µM] | SK-OV-3 ovarian -30.1% [100 µM] | IGROV1 ovarian -20.7% [100 µM] | OVCAR-3 ovarian -31.8% [100 µM] | NCI/ADR-RES ovarian -27.8% [100 µM] | T-47D breast -45.4% [100 µM] | BT-549 breast -39.4% [100 µM] | MDA-MB-435 melanoma -45.2% [100 µM] | SW-620 colon -34.1% [100 µM] | MCF7 breast -44.7% [100 µM] | HCT-116 colon -76.9% [100 µM] | HCC-2998 colon -79.3% [100 µM] | KM12 colon -68.6% [100 µM]

Cn1c(-c2c(N)n(Cc3cccnc3)c3nc(C#N)c(C#N)nc23)nc2ccccc21
inactive: SR leukemia 40.1% | RPMI-8226 leukemia 94.5% | OVCAR-8 ovarian 80.5% | OVCAR-4 ovarian 102% | SK-OV-3 ovarian 116% | OVCAR-3 ovarian 99.5% | NCI/ADR-RES ovarian 95.5% | T-47D breast 92.1% | BT-549 breast 115% | MDA-MB-435 melanoma 89.3% | SW-620 colon 95.3% | MCF7 breast 103% | HCT-116 colon 44.5% | HCC-2998 colon 100% | KM12 colon 82.8%

C[n+]1cccc(CC(=O)NO)c1
inactive: SR leukemia 98.4% | OVCAR-8 ovarian 95.3% | OVCAR-5 ovarian 110% | OVCAR-4 ovarian 106% | SK-OV-3 ovarian 90.9% | IGROV1 ovarian 101% | OVCAR-3 ovarian 110% | HS 578T breast 101% | NCI/ADR-RES ovarian 105% | T-47D breast 79% | BT-549 breast 103% | MDA-MB-435 melanoma 107% | SW-620 colon 105% | MCF7 breast 96.4% | HCT-116 colon 104% | HCC-2998 colon 110% | KM12 colon 107%

CCOC(CN=Cc1cc(C)c2[nH]c3ccccc3c2c1C)OCC
inactive: RPMI-8226 leukemia 88.7% | OVCAR-8 ovarian 94.7% | OVCAR-5 ovarian 83.4% | OVCAR-4 ovarian 97.8% | SK-OV-3 ovarian 111% | IGROV1 ovarian 102% | OVCAR-3 ovarian 104% | HS 578T breast 123% | NCI/ADR-RES ovarian 101% | T-47D breast 94.4% | BT-549 breast 83.2% | MDA-MB-435 melanoma 97.8% | SW-620 colon 99.1% | MCF7 breast 88.9% | HCT-116 colon 94.4% | HCC-2998 colon 113% | KM12 colon 106%

CNC(=O)c1cc(Oc2ccc3nc(Nc4ccc(Cl)c(C(F)(F)F)c4)ccc3c2)ccn1
inactive: SR leukemia 30% | OVCAR-8 ovarian 58.4% | OVCAR-5 ovarian 91.8% | OVCAR-4 ovarian 56.3% | SK-OV-3 ovarian 93.3% | IGROV1 ovarian 83.8% | OVCAR-3 ovarian 61.5% | HS 578T breast 77.8% | T-47D breast 43.5% | BT-549 breast 83.1% | MDA-MB-435 melanoma 52.3% | SW-620 colon 104% | MCF7 breast 42.7% | HCT-116 colon 45.1% | HCC-2998 colon 65.5% | KM12 colon 52.7%

Cn1cc(-c2csc(-c3cccc(F)c3)n2)c2cccnc21
active: SR leukemia 0.511% [100 µM] | OVCAR-8 ovarian 1.57% [100 µM] | OVCAR-5 ovarian -52.4% [100 µM] | OVCAR-4 ovarian -44.8% [100 µM] | SK-OV-3 ovarian -20.8% [100 µM] | IGROV1 ovarian -22.6% [100 µM] | OVCAR-3 ovarian -44.7% [100 µM] | NCI/ADR-RES ovarian -34.4% [100 µM] | T-47D breast -47.9% [100 µM] | BT-549 breast -36.9% [100 µM] | MDA-MB-435 melanoma -53.6% [100 µM] | SW-620 colon -49.8% [100 µM] | MCF7 breast -62% [100 µM] | HCT-116 colon -79.7% [100 µM] | HCC-2998 colon -84.6% [100 µM] | KM12 colon -70% [100 µM]

COc1cc(/C=C/C(=O)c2cccc(-n3cc(-c4ccccc4)[nH]c3=O)c2)ccc1O
inactive: SR leukemia 15.3% | OVCAR-5 ovarian 61.3% | OVCAR-4 ovarian 49.1% | SK-OV-3 ovarian 92.2% | HS 578T breast 71.3% | NCI/ADR-RES ovarian 23.2% | T-47D breast 62.9% | BT-549 breast 43.9% | MDA-MB-435 melanoma 58.5% | MCF7 breast 16.5% | HCT-116 colon 13.5% | HCC-2998 colon 78.9% | KM12 colon 15%
active: RPMI-8226 leukemia -9.6% | IGROV1 ovarian 2.96% | OVCAR-3 ovarian 6.11% | SW-620 colon 4.95%

COC(=O)[C@H](CSC)N(C)C(=O)[C@@H]1CSSC[C@@H](NC(=O)c2nc3ccccc3cc2O)C(=O)NCC(=O)N1C
inactive: SR leukemia 28.6% | OVCAR-8 ovarian 90.2% | OVCAR-5 ovarian 128% | OVCAR-4 ovarian 103% | SK-OV-3 ovarian 91.6% | IGROV1 ovarian 95.8% | OVCAR-3 ovarian 58.2% | HS 578T breast 90.9% | NCI/ADR-RES ovarian 104% | T-47D breast 33.8% | BT-549 breast 111% | MDA-MB-435 melanoma 70% | SW-620 colon 74.2% | MCF7 breast 79.4% | HCT-116 colon 71.7% | HCC-2998 colon 98.8% | KM12 colon 50.6%

Cc1nn(-c2ccccc2)c2nc3c(c(-c4ccc(Cl)cc4)c12)CNC1(CCSCC1)N3
inactive: SR leukemia 96.8% | OVCAR-8 ovarian 105% | OVCAR-4 ovarian 98.9% | SK-OV-3 ovarian 98.9% | IGROV1 ovarian 99.1% | OVCAR-3 ovarian 104% | HS 578T breast 99.8% | NCI/ADR-RES ovarian 97.3% | T-47D breast 84.3% | BT-549 breast 109% | MDA-MB-435 melanoma 99.8% | SW-620 colon 92.8% | MCF7 breast 93% | HCT-116 colon 90.7% | HCC-2998 colon 101% | KM12 colon 98.3%

COc1ccc(C(=O)COc2ccc(/C=C3\Oc4ccccc4C3=O)cc2)cc1
inactive: SR leukemia 108% | OVCAR-8 ovarian 98.9% | OVCAR-5 ovarian 96.8% | OVCAR-4 ovarian 99.2% | SK-OV-3 ovarian 103% | OVCAR-3 ovarian 102% | HS 578T breast 100% | NCI/ADR-RES ovarian 91.8% | T-47D breast 73.8% | BT-549 breast 114% | MDA-MB-435 melanoma 59.7% | SW-620 colon 110% | MCF7 breast 115% | HCC-2998 colon 115% | KM12 colon 107%

O=C(Nc1cccc(C(F)(F)F)c1)Nc1cccc(C(F)(F)F)c1
inactive: OVCAR-5 ovarian 25.3% | OVCAR-4 ovarian 23.9% | IGROV1 ovarian 26.8% | OVCAR-3 ovarian 14.4% | SW-620 colon 15.2% | HCC-2998 colon 11.8%
active: SR leukemia -22.6% | OVCAR-8 ovarian 4.98% | SK-OV-3 ovarian -15.3% | HS 578T breast 8.56% | NCI/ADR-RES ovarian 7.46% | T-47D breast -4.96% | BT-549 breast 0.669% | MDA-MB-435 melanoma 9.11% | MCF7 breast 5.26% | HCT-116 colon -10.8% | KM12 colon 4.98%

O=c1c2c3c(sc2n2c(-c4cc(-c5ccccc5)nn4-c4ccccc4)nnc2n1Cc1ccccc1)CCCC3
inactive: SR leukemia 13.2% | OVCAR-8 ovarian 49.5% | OVCAR-5 ovarian 113% | OVCAR-4 ovarian 83.2% | SK-OV-3 ovarian 133% | OVCAR-3 ovarian 101% | HS 578T breast 356% | NCI/ADR-RES ovarian 80.4% | T-47D breast 72.5% | BT-549 breast 97.4% | MDA-MB-435 melanoma 85.2% | SW-620 colon 83.2% | MCF7 breast 68.3% | HCT-116 colon 55.4% | HCC-2998 colon 98.8% | KM12 colon 84.1%

CC(=O)c1ccc(NCC(=O)Nc2ccccn2)cc1
inactive: SR leukemia 108% | RPMI-8226 leukemia 113% | OVCAR-5 ovarian 109% | OVCAR-4 ovarian 98.9% | SK-OV-3 ovarian 97% | IGROV1 ovarian 94.8% | OVCAR-3 ovarian 117% | HS 578T breast 106% | NCI/ADR-RES ovarian 105% | T-47D breast 94.6% | BT-549 breast 104% | MDA-MB-435 melanoma 104% | SW-620 colon 102% | MCF7 breast 86.9% | HCT-116 colon 101% | HCC-2998 colon 110% | KM12 colon 99%

CCCCCCCCn1ccc2cc(NC(=O)Cn3cc(CN4CCCC4)nn3)ccc21
inactive: SR leukemia 19.2% | OVCAR-5 ovarian 88.4% | OVCAR-4 ovarian 76.2% | SK-OV-3 ovarian 87.2% | IGROV1 ovarian 76% | OVCAR-3 ovarian 51.9% | HS 578T breast 76.8% | NCI/ADR-RES ovarian 92.7% | T-47D breast 24.1% | BT-549 breast 70.8% | HCT-116 colon 37.7% | KM12 colon 41.8%
active: RPMI-8226 leukemia -66% | MDA-MB-435 melanoma -72.2% | SW-620 colon -54.8% | MCF7 breast 8.32% | HCC-2998 colon -54%

CCN(CC)CCCC(C)Nc1c2ccc(Cl)cc2nc2ccc(O)cc12 (configuration not stated)
active: MCF7 breast 6.22%
inactive: RPMI-8226 leukemia 21.8% | OVCAR-8 ovarian 30.1% | OVCAR-5 ovarian 74.3% | OVCAR-4 ovarian 24.6% | SK-OV-3 ovarian 58.1% | IGROV1 ovarian 53.8% | OVCAR-3 ovarian 54.8% | HS 578T breast 58% | NCI/ADR-RES ovarian 77.3% | T-47D breast 49.7% | BT-549 breast 64.8% | MDA-MB-435 melanoma 27% | SW-620 colon 24.5% | HCT-116 colon 14.8% | HCC-2998 colon 25.4% | KM12 colon 30.4%
